PubChem BioAssay (EPA / NIEHS)
Active and inactive are the calls of the source. How the source made its calls: active means hit-call score of the fitted dose curve at least 0.9, where 1 is the maximum; inactive means score below 0.9.

Legend:
[1] = read-out: Monokine induced gamma interferon (MIG), CXCL9 (gene 4283); assay: BSK_CASM3C_MIG: BioMAP Diversity Plus: CASM3C Assay for Monokine induced gamma interferon (MIG) Biomarker Activity (AID 2283048); details: primary human coronary artery smooth muscle cells; actives raise or lower the signal;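 further: MIG protein level measured by ELISA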
[2] = read-out: Thrombomodulin, THBD (gene 7056); assay: BSK_CASM3C_Thrombomodulin: BioMAP Diversity Plus: CASM3C Assay for Thrombomodulin Biomarker Activity (AID 2283051); details: primary human coronary artery smooth muscle cells; actives raise or lower the signal;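 further: thrombomodulin protein level measured by ELISA 24 h after dosing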
[3] = read-out: Tissue Factor, F3 (gene 2152); assay: BSK_CASM3C_TissueFactor: BioMAP Diversity Plus: CASM3C Assay for Tissue Factor Biomarker Activity (AID 2283052); details: primary human coronary artery smooth muscle cells; actives raise or lower the signal;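 further: cell surface tissue factor protein level read by ELISA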
[4] = read-out: Urokinase-type plasminogen activator receptor (uPAR), PLAUR (gene 5329); assay: BSK_CASM3C_uPAR: BioMAP Diversity Plus: CASM3C Assay for Urokinase-type plasminogen activator receptor (uPAR) Biomarker Activity (AID 2283054); details: primary human coronary artery smooth muscle cells; actives raise or lower the signal;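 further: cell-surface uPAR protein level quantified by ELISA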
[5] = read-out: Collagen III, COL3A1 (gene 1281); assay: BSK_hDFCGF_CollagenIII: BioMAP Diversity Plus: hDFCGF Assay for Collagen III Biomarker Activity (AID 2283056); details: primary human foreskin fibroblasts; actives raise or lower the signal
Outline: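 Response relative to DMSO, fitted in both directions, reflects ELISA-measured collagen III in human primary skin fibroblasts 24 h after compound addition.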

[6] = read-out: Epidermal growth factor receptor (EGFR), EGFR (gene 1956); assay: BSK_hDFCGF_EGFR: BioMAP Diversity Plus: hDFCGF Assay for Epidermal growth factor receptor (EGFR) Biomarker Activity (AID 2283057); details: primary human foreskin fibroblasts; actives raise or lower the signal
Outline: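 EGFR levels by ELISA in human dermal fibroblast cultures, 24 h post-treatment, fitted bidirectionally versus DMSO. Parallel wells stained with sulforhodamine B to detect overt cytotoxicity.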

[7] = read-out: Interleukin-8 (IL8), CXCL8 (gene 3576); assay: BSK_hDFCGF_IL8: BioMAP Diversity Plus: hDFCGF Assay for Interleukin-8 (IL8) Biomarker Activity (AID 2283058); details: primary human foreskin fibroblasts; actives raise or lower the signal
Outline: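 Fibroblast monolayers (human foreskin, hDFCGF) received test chemical for 24 h before ELISA detection of IL-8; either increases or decreases relative to DMSO count as activity.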

[8] = BSK_hDFCGF_Proliferation: Cell Proliferation Assessment in the BioMAP Diversity Plus: hDFCGF Assay (AID 2283059); details: primary human foreskin fibroblasts;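 further: curves fitted for both rise and fall of signal versus DMSO baseline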
Outline: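 Total protein read at 560 nm after 0.1% SRB staining of TCA-fixed human skin fibroblasts, […]. Activity is fitted in both directions relative to DMSO as baseline.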

[9] = BSK_hDFCGF_SRB: Viability Assessment in the BioMAP Diversity Plus: hDFCGF Assay (AID 2283061); details: primary human foreskin fibroblasts;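 further: cells exposed to compound for 24 h before the read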
Outline: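 SRB-based viability read on primary human skin fibroblasts at 24 h: TCA fixation, 0.1% dye, 560 nm. Gain or loss of signal is fitted against the DMSO negative control.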

[10] = read-out: TIMP metallopeptidase inhibitor 1 (TIMP1), TIMP1 (gene 7076); assay: BSK_hDFCGF_TIMP1: BioMAP Diversity Plus: hDFCGF Assay for TIMP metallopeptidase inhibitor 1 (TIMP1) Biomarker Activity (AID 2283062); details: primary human foreskin fibroblasts; actives raise or lower the signal
Outline: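 Bidirectional curve fitting against DMSO baseline yielded this endpoint, based on ELISA detection of TIMP-1 in primary human foreskin fibroblasts exposed to compound for 24 h.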

[11] = read-out: Vascular cell adhesion molecule 1 (VCAM1), VCAM1 (gene 7412); assay: BSK_hDFCGF_VCAM1: BioMAP Diversity Plus: hDFCGF Assay for Vascular cell adhesion molecule 1 (VCAM1) Biomarker Activity (AID 2283065); details: primary human foreskin fibroblasts; actives raise or lower the signal
Outline: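 Measured after 24 h chemical treatment of primary human skin fibroblasts, VCAM-1 was detected by ELISA and concentration-response analysed in both directions versus DMSO vehicle.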

[12] = read-out: Plasminogen activator inhibitor-1 (PAI1), SERPINE1 (gene 5054); assay: BSK_hDFCGF_PAI1: BioMAP Diversity Plus: hDFCGF Assay for Plasminogen activator inhibitor-1 (PAI1) Biomarker Activity (AID 2283066); details: primary human foreskin fibroblasts; actives raise or lower the signal
Outline: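 PAI-1 levels in human dermal foreskin fibroblasts were quantified by ELISA 24 h after dosing, with gain or loss analysed against DMSO. Overt cytotoxicity was checked by sulforhodamine B total-protein staining in parallel cultures.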

[13] = read-out: Intercellular Adhesion Molecule 1 (ICAM1), ICAM1 (gene 3383); assay: BSK_KF3CT_ICAM1: BioMAP Diversity Plus: KF3CT Assay for Intercellular Adhesion Molecule 1 (ICAM1) Biomarker Activity (AID 2283067); details: primary human keratinocytes with fibroblasts; actives raise or lower the signal
Outline: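 Bidirectional curve fitting against a DMSO baseline was applied to ICAM-1 ELISA signal from primary human skin co-cultures harvested 24 h after treatment, with SRB staining of parallel wells for overt cytotoxicity.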

[14] = read-out: Interferon-gamma inducible Protein 10 (IP10), CXCL10 (gene 3627); assay: BSK_KF3CT_IP10: BioMAP Diversity Plus: KF3CT Assay for Interferon-gamma inducible Protein 10 (IP10) Biomarker Activity (AID 2283068); details: primary human keratinocytes with fibroblasts; actives raise or lower the signal
Outline: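 Human keratinocyte plus foreskin fibroblast primary co-culture exposed to test chemical for 24 h; IP-10 measured by ELISA. Concentration-response fitted bidirectionally against DMSO control as baseline.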

[15] = BSK_KF3CT_SRB: Viability Assessment in the BioMAP Diversity Plus: KF3CT Assay (AID 2283069); details: primary human keratinocytes with fibroblasts
Outline: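 Cytotoxicity was gauged by SRB staining (0.1% SRB, 10% TCA fixation, 560 nm) of parallel cultures at 24 h. The cells were primary human skin keratinocytes co-cultured with fibroblasts, and activity was fitted in both directions against DMSO.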

[16] = read-out: Interleukin-1 alpha (IL1a), IL1A (gene 3552); assay: BSK_KF3CT_IL1a: BioMAP Diversity Plus: KF3CT Assay for Interleukin-1 alpha (IL1a) Biomarker Activity (AID 2283070); details: primary human keratinocytes with fibroblasts; actives raise or lower the signal
Outline: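 IL-1a was detected by ELISA 24 h after chemical treatment of a co-culture of human skin keratinocytes and foreskin fibroblasts. Gain or loss of signal was fitted against the DMSO baseline.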

[17] = read-out: TIMP metallopeptidase inhibitor 2 (TIMP2), TIMP2 (gene 7077); assay: BSK_KF3CT_TIMP2: BioMAP Diversity Plus: KF3CT Assay for TIMP metallopeptidase inhibitor 2 (TIMP2) Biomarker Activity (AID 2283071); details: primary human keratinocytes with fibroblasts; actives raise or lower the signal
Outline: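 TIMP-2 measured by ELISA at 24 h in human keratinocyte/fibroblast primary co-cultures exposed to chemicals. Both increases and decreases were fitted against DMSO. Parallel cultures were stained with SRB for total protein as an overt-cytotoxicity check.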

[18] = read-out: Matrix Metallopeptidase 9 (MMP9), MMP9 (gene 4318); assay: BSK_KF3CT_MMP9: BioMAP Diversity Plus: KF3CT Assay for Matrix Metallopeptidase 9 (MMP9) Biomarker Activity (AID 2283074); details: primary human keratinocytes with fibroblasts; actives raise or lower the signal;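 on AC50: MMP9 protein level quantified by ELISA in the co-culture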
Outline: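 MMP-9 quantified by ELISA after 24 h chemical treatment of primary human skin keratinocyte/fibroblast co-cultures; gain or loss fitted against DMSO, with parallel SRB staining (0.1% SRB, 560 nm) for overt cytotoxicity.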

[19] = read-out: urokinase plasminogen activator (uPA), PLAU (gene 5328); assay: BSK_KF3CT_uPA: BioMAP Diversity Plus: KF3CT Assay for urokinase plasminogen activator (uPA) Biomarker Activity (AID 2283075); details: primary human keratinocytes with fibroblasts; actives raise or lower the signal
Outline: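 ELISA read-out of uPA 24 h after dosing human skin keratinocytes co-cultured with foreskin fibroblasts. Signal change fitted both ways relative to DMSO; sulforhodamine B on parallel cultures marks overt cytotoxicity.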

[20] = read-out: E-selectin (Homo sapiens) (UniProt P16581); assay: BSK_LPS_Eselectin: BioMAP Diversity Plus: LPS Assay for Eselectin Biomarker Activity (AID 2283077); details: primary human HUVEC with PBMC; actives raise or lower the signal
Outline: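 Dose chemical onto LPS-driven HUVEC/PBMC co-culture; after 24 h, run ELISA for E-selectin; fit up- and down-going responses relative to DMSO control.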

Measured: AC50

Sequence of E-selectin (Homo sapiens) (P16581 whole entry, looked up): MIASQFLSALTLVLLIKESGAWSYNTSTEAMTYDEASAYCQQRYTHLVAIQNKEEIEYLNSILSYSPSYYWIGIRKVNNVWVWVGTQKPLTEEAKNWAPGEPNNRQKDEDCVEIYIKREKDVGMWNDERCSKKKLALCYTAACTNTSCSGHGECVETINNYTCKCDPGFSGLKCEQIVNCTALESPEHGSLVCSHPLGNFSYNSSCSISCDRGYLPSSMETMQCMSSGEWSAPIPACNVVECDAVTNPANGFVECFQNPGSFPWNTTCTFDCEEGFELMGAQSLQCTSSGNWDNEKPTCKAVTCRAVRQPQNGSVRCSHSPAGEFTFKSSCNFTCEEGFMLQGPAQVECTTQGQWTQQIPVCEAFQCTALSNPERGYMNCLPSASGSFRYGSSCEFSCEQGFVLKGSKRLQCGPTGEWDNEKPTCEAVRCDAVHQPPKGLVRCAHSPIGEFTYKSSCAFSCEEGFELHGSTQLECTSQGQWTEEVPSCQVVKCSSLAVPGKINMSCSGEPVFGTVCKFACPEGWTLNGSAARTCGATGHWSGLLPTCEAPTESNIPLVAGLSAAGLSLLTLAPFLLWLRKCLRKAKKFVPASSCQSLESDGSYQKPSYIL

Sc1nc2ccccc2s1
active: [3] 0.016 µM
inactive: [1] | [2] | [4] | [5] | [6] | [7] | [8] | [9] | [10] | [11] | [12] | [13] | [14] | [15] | [16] | [17] | [18] | [19] | [20]

CCC(C)=NO
inactive: [1] | [2] | [3] | [4] | [5] | [6] | [7] | [8] | [9] | [10] | [11] | [12] | [13] | [14] | [15] | [16] | [17] | [18] | [19] | [20]

CC(C)CC(=O)CC(C)CC(C)C (stereo not given)
inactive: [2] | [5] | [6] | [7] | [10] | [11] | [14]
active: [1] 32.1 µM | [3] 31.7 µM | [4] 30.4 µM | [8] 39.5 µM | [9] 34.7 µM | [12] 32.2 µM | [13] 31.8 µM | [15] 36.7 µM | [16] 35 µM | [17] 32.2 µM | [18] 36.4 µM | [19] 30.4 µM | [20] 29.6 µM

COC(=O)/C=C\C(=O)OC
inactive: [1] | [2] | [3] | [4] | [5] | [6] | [7] | [8] | [9] | [10] | [11] | [12] | [13] | [14] | [15] | [16] | [17] | [18] | [19] | [20]

CN(C)c1ccc(C(c2ccccc2)c2ccc(N(C)C)cc2)cc1
active: [2] 1.26 µM | [3] 7.33 µM | [5] 10.7 µM | [8] 3.87 µM | [18] 13.6 µM | [20] 15.6 µM
inactive: [1] | [4] | [6] | [7] | [9] | [10] | [11] | [12] | [13] | [14] | [15] | [16] | [17] | [19]

Cc1cccnc1
inactive: [1] | [2] | [3] | [4] | [5] | [6] | [7] | [8] | [9] | [10] | [11] | [12] | [13] | [14] | [15] | [16] | [17] | [18] | [19] | [20]
